ssDAF-12 act – S. stercoralis DAF-12 nuclear receptor activators, primary screen, cell-based, luminescence, HEK293, GRIP1 co-expression, lit1-tk-luc | HEK293 ssDAF-12/GRIP1 lit1-tk-luc reporter; % of 3 µM dafachronic acid response | activation, % at 6.8 µM | hit rate 1% among 370,000;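 active means activation above the mean over all tested compounds plus 3 SD, cut at about 0.9% in these data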;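 further: 0% = DMSO-only wells and 100% = 3 µM delta7-dafachronic acid wells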
hgDAF12 agonist – H. glycines DAF-12 receptor agonists, primary screen, cell-based, luminescence, HEK293, GAL4 fusion, UAS-luciferase; Nuclear hormone receptor DAF-12 (Heterodera glycines), GAL4 fusion; HEK293 GAL4-hgDAF12 UAS-luciferase reporter, agonist luminescence; normalized to butyrate control; activation, % at 6.8 µM; hit rate 1.8% among 370,000; AID 687014, 2013;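 active means activation above a cutoff set at the mean of all screened compounds plus 3 SD, cut at about 10% in these data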;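 further: 0% = DMSO wells and 100% = sodium butyrate wells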
DAX1 inh-1 – DAX1 (NR0B1) inhibitors, primary screen, cell-based, HEK293, Gal4-DAX1, luciferase luminescence; Nuclear receptor subfamily 0 group B member 1 (Homo sapiens), P51843; HEK293 Gal4-DAX1 luciferase reporter; inhibition, % at 6.75 µM; hit rate 0.99% among 340,000; AID 504766, 2011;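 active means inhibition above the mean over all tested compounds plus 3 SD, cut at about 4.2% in these data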;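 further: 0% = DAX1-transfected cells with DMSO and 100% = empty-vector control cells with DMSO; inhibition shows as a rise in luminescence from relieved DAX1 repression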
Target sequence (P51843 207-470 limits assumed): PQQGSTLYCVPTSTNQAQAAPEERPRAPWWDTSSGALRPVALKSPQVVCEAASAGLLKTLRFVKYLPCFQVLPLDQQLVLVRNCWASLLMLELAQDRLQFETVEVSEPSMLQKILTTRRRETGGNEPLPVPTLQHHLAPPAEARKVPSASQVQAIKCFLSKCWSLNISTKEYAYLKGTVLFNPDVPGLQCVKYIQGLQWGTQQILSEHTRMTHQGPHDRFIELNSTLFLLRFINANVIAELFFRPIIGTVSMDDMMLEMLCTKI
hcDAF-12 act – H. contortus DAF-12 nuclear receptor activators, primary screen, cell-based, luminescence, HEK293, lit1-tk-luc reporter; HEK293 hcDAF-12 lit1-tk-luc reporter; 0% DMSO, 100% Δ7-dafachronic acid; activation, % at 6.8 µM; hit rate 1.4% among 370,000;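 active means activation above the mean of all tested compounds plus 3 SD, cut at about 5.5% in these data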;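 further: 100% = response to 3 µM Δ7-dafachronic acid high control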
DAX1 inh-2 – DAX1 (NR0B1) inhibitors on StAR promoter, primary screen, cell-based, luminescence, SF-1 (NR5A1), full-length DAX-1; HEK293T StAR-luciferase reporter, SF-1/DAX-1 repression relief; inhibition, % at 6.8 µM; hit rate 1.1% among 370,000; AID 652010, 2013;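 active means inhibition above the mean over all tested compounds plus 3 SD, cut at about 3.6% in these data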;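 further: 0% = DAX-1 cells with DMSO and 100% = cells lacking DAX-1 with DMSO; higher inhibition means more luminescence from relief of DAX-1 repression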
DAX1 inh confirm – DAX1 (NR0B1) inhibitors relieving SF-1 repression, confirmation, cell-based, luminescence, HEK293T, full-length DAX-1, SF-1 activated StAR promoter; shares compounds with DAX1 inh-2; HEK293T StAR-promoter luciferase reporter, SF-1/DAX-1 repression; inhibition, % at 6.8 µM; hit rate 87% among 2,400; AID 652134, 2013;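 active means inhibition above the average of every tested compound plus 3 SD, cut at about 3.8% in these data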;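 further: 0% = DAX-1 cells with DMSO and 100% = no DAX-1 control cells with DMSO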
SF1 AF2mut Luc – StAR reporter signal changes without DAX1, counter-screen for DAX1 inhibitor project, cell-based, luminescence, AF-2 mutant SF-1, transactivation | hit rate 78% among 2,400 | HEK293 StAR-luciferase, SF-1 AF2 mutant | shares compounds with DAX1 inh-2 | inhibition, % at 6.8 µM | AID 652136, 2013;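 active means inhibition above the mean of all tested compounds plus 3 SD, cut at about 3% in these data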;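 further: 0% = DAX-1 transfected cells with DMSO and 100% = cells without DAX-1 with DMSO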
LXRb hcDAF ctr – LXR agonists, Gal4 luciferase reporter, confirmation, counter-screen for hcDAF-12 agonist project, cell-based, luminescence, HEK293, H. contortus campaign; shares compounds with hcDAF-12 act; HEK293 Gal4-LXR tk-luc reporter, 24 h; normalized: DMSO 0%, positive control 100%; activation, % at 6.8 µM; 3,400 tested, under 10 active; AID 743027, 2013;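 active means mean percent activation of the reporter above a cutoff set as the average over tested compounds plus their standard deviation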
hcDAF12 ag – H. contortus DAF-12 receptor agonists, confirmation, cell-based, luminescence, HEK293, lit1-tk-luc, triplicate. activation, % at 6.8 µM. HEK293 hcDAF-12 lit1-tk-luc reporter; % of Δ7-dafachronic acid response. hit rate 61% among 3,400. shares compounds with hcDAF-12 act;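 active means mean activation across triplicate tests above the threshold derived from the earlier primary screen, cut at about 5.5% in these data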;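 further: 0% = DMSO only wells and 100% = 3 µM Δ7-dafachronic acid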
hgDAF12 ag – H. glycines DAF-12 receptor agonists, confirmation, cell-based, luminescence, HEK293, GAL4-LBD fusion. shares compounds with hgDAF12 agonist. HEK293 GAL4-hgDAF12 luciferase reporter, agonist mode; percent of butyrate response. activation, % at 6.8 µM. hit rate 80% among 3,300;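 active means mean activation over triplicate wells above the hit cutoff derived from the earlier primary screen, cut at about 11% in these data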;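 further: 0% = DMSO low control and 100% = 2 mM sodium butyrate high control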
LXR ag 2 – LXR agonists, Gal4 luciferase reporter, confirmation, counter-screen for hgDAF-12 agonist project, cell-based, luminescence, HEK293, H. glycines campaign. shares compounds with hgDAF12 agonist. activation, % at 6.8 µM. 3,300 tested, under 10 active. AID 743051, 2013. 24 h;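 active means mean activation of the triplicate above a set limit carried over from the primary screen, none filed active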
The depositor's hits bear a star; x = no result shown. A selection: hits, their analogues and other compounds. The true share with any hit is near 4.1%.

SMILES | ssDAF-12 act | hgDAF12 agonist | DAX1 inh-1 | hcDAF-12 act | DAX1 inh-2 | DAX1 inh confirm | SF1 AF2mut Luc | LXRb hcDAF ctr | hcDAF12 ag | hgDAF12 ag | LXR ag 2
CC(C)c1ccccc1NC(=O)[C@@H]1CCCN1S(=O)(=O)c1cccc2cccnc12 | -2 | -4 | x | -2 | x | x | x | x | x | x | x
O=[N+]([O-])c1ccc(-c2nc(Nc3ccc(O)cc3)c3ccccc3n2)cc1 | -1 | 5 | -1 | 3 | -1 | x | x | x | x | x | x
C=CCN1C(=O)[C@H](CC(=O)NCCCC)[C@@]2(C(=O)OCC)CCCC=C12 | -1 | -3 | x | -3 | 0 | x | x | x | x | x | x
CC(C)c1ccc(C(=O)NC2=NCCS2)cc1 | 1 | 18* | 0 | 5 | 5.5* | 19* | 7.0* | x | x | 14* | 1
Cc1ccc(Cc2c(-c3ccc(C)cc3)nc3cc(C)ccn23)cc1 | 0 | 18* | 2 | 2 | 6.2* | 2 | 0 | x | x | 4 | 0
Cc1ccc(NC(=O)C(C)N2C(=O)c3ccccc3S2(=O)=O)cc1Cl (stereo not drawn) | -1 | 0 | 0 | 2 | 2 | x | x | x | x | x | x
O=C(c1cc2c(ccc3ccccc32)o1)N1CCCCC1 | 1.2* | 18* | 1 | 6.8* | 15* | 15* | 8.7* | 1 | 4 | 14* | 1
c1coc(-c2cc3nc(NCc4ccc5c(c4)OCO5)ccn3n2)c1 | -1 | 4 | x | 1 | 0 | x | x | x | x | x | x
COCc1cn([C@H]2C[C@@H]3O[C@H](CO)CC[C@@H]3O[C@@H]2CCc2ccc(-c3ccc(OC)cc3)cc2)nn1 | -2 | -3 | x | -1 | -2 | x | x | x | x | x | x
O=C(CNC(=O)c1cccs1)Nc1ccc2c(c1)OCCO2 | 0 | 17* | 2 | 4 | 12* | 8.0* | 4.0* | x | x | 16* | 1
COc1cccc2[nH]c(-c3ccccn3)nc12 | 1 | 18* | x | 6.4* | 7.2* | 8.6* | 5.6* | x | x | 16* | 1
Cc1cc(-c2cn3ccccc3n2)c(C)n1-c1ccccc1 | 0 | 14* | 4 | 5.7* | 4.6* | 17* | 5.4* | x | x | 7 | 1
O=C1Nc2ccccc2-n2nnnc2C1N1CCN(c2ccc(C(F)(F)F)cc2[N+](=O)[O-])CC1 (stereo not drawn) | -1 | -5 | x | -2 | -2 | x | x | x | x | x | x
CC(C)(C)C(C(=O)NCc1ccccc1)N1CCN(C(=O)C2CCCO2)CC1 (stereo not drawn) | 0 | 1 | x | -1 | 1 | x | x | x | x | x | x
